C diff growth – blocks growth of Clostridium difficile; growth activity, negative = inhibition, % at 16 µg/mL (by protocol); 86,000 compounds, 0.25% hits; AID 1259249; Clostridium difficile clinical isolate growth, OD600, 24 h; active compounds read low;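 active means mean growth activity at or below -80% and every replicate also at or below -80%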
T cruzi growth-1 – T. cruzi proliferation inhibition; AID 624255; inhibition, % at 8.34 µM; 77,000 compounds, 5.9% hits; T. cruzi beta-gal in NIH3T3, GalScreen luminescence, 90 h;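 active means mean inhibition above about 93%, with at least 55% of replicates each passing it, limit read from the data, passing the limit was not always enough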
Pf Dd2 inh – blocks growth of Plasmodium falciparum Dd2 parasites; 94,000 compounds, 2.3% hits; P. falciparum Dd2 growth, SYBR Green, 72 h; active compounds read low; activity change, % at 10 µM; in the data active means activity change below about -80%
T cruzi growth-2 – Trypanosoma cruzi proliferation inhibition. T. cruzi beta-gal in NIH3T3, GalScreen luminescence, 90 h. inhibition, % at 8.35 µM. 5,600 compounds, 72% hits. shares compounds with T cruzi growth-1. AID 651739;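 active means mean replicate inhibition above about 95% and at least 55% of replicates individually reaching it, limit read from the data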
T cruzi growth-3 – inhibitors of T. cruzi proliferation; shares compounds with T cruzi growth-1; T. cruzi beta-gal in NIH3T3, GalScreen luminescence, 90 h; inhibition, % at 2.09 µM; 5,600 compounds, 21% hits;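 active means mean inhibition above about 95%, with at least 55% of replicates also reaching it, limit read from the data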
NIH3T3 tox – NIH/3T3 (mouse) viability loss | cytotoxicity (signal decrease), % at 8.35 µM | 5,600 compounds, 14% hits | shares compounds with T cruzi growth-1 | AID 651742 | NIH/3T3 viability, CellTiter-Glo ATP luminescence, 90 h;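 active means mean signal decrease across replicates above about 35% based on untreated-well scatter, with enough replicates individually passing, limit read from the data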
3T3 cytotox 2 – cytotoxicity in mouse NIH/3T3 fibroblasts; shares compounds with T cruzi growth-1; NIH/3T3 viability, CellTiter-Glo ATP luminescence, 90 h; inhibition, % at 24.9 µM; 5,600 compounds, 56% hits; AID 651744;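 active means mean loss of cell viability signal at or above a set limit, and enough replicates individually reaching it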
Large screens that a line does not name were inactive (follow-up assays come after a bar, where shown). A selection: hits, their analogues and other compounds. The true share with any hit is near 6.7%.

O=S(=O)(N[C@@H]1CC[C@@H](CCn2cc(-c3cccc(F)c3)nn2)O[C@H]1CO)c1ccc(Cl)cc1	none (no result: C diff growth)
COc1ccc(NC(=O)N[C@@H]2CC[C@@H](CCNS(=O)(=O)c3cccc(Cl)c3)O[C@@H]2CO)cc1	none (no result: T cruzi growth-1)
C[C@@H]1CCCCO[C@H](CN(C)Cc2ccc(Cl)c(Cl)c2)[C@@H](C)CN([C@H](C)CO)C(=O)c2cc(N(C)C)ccc2O1	none (no result: C diff growth)
CCc1cnc(N2[C@@H](C#N)[C@H](c3ccc(C#CC(C)C)cc3)[C@@H]2CO)s1	T cruzi growth-1 107 | T cruzi growth-2 112 | T cruzi growth-3 inactive | NIH3T3 tox inactive | 3T3 cytotox 2 inactive
CO[C@@H]1CN(C)C(=O)c2cc(NC(=O)Nc3cc(Cl)cc(Cl)c3)ccc2OC[C@@H](C)NC[C@@H]1C	none (no result: C diff growth, Pf Dd2 inh)
CO[C@@H]1CN(C)C(=O)c2cc(NC(C)=O)ccc2OC[C@@H](C)N(Cc2ccncc2)C[C@H]1C	none (no result: C diff growth)
COc1ccc(C#Cc2ccc3c(c2)O[C@@H](CN(C)C)[C@@H](C)CN([C@H](C)CO)S3(=O)=O)cc1	none
C[C@@H](O)C#Cc1ccc([C@H]2[C@@H](CO)N3CCCCN(C(=O)c4cccc(F)c4)C[C@@H]23)cc1	T cruzi growth-1 99.7 | T cruzi growth-2 inactive | T cruzi growth-3 inactive | NIH3T3 tox inactive | 3T3 cytotox 2 inactive
CN1c2ccc(Br)cc2[C@H]2[C@H](CCN2C(=O)Nc2ccc(F)cc2)[C@H]1CO	none
OC[C@H]1Nc2ccc(C#Cc3ccc(F)cc3)cc2[C@H]2[C@@H]1CCN2Cc1nccs1	T cruzi growth-1 103.5 | T cruzi growth-2 107.4 | T cruzi growth-3 101.6 | NIH3T3 tox inactive | 3T3 cytotox 2 105.8
C[C@H]1CN([C@@H](C)CO)C(=O)c2cc(-c3ccncc3)cnc2O[C@@H]1CN(C)Cc1ccc(Oc2ccccc2)cc1	T cruzi growth-1 98.3 | T cruzi growth-2 104.8 | T cruzi growth-3 inactive | NIH3T3 tox inactive | 3T3 cytotox 2 103.5
C/C=C/c1ccc([C@@H]2[C@@H](CO)N3CCCCN(C(=O)Nc4ccccc4F)C[C@H]23)cc1	none
OC[C@@H]1[C@@H](c2ccc(-c3ccc(F)cc3)cc2)[C@H]2CN(CCC(F)(F)F)CCCCN12	T cruzi growth-1 103.8 | T cruzi growth-2 96.0 | T cruzi growth-3 103.3 | NIH3T3 tox 96.2 | 3T3 cytotox 2 105.0
CC(=O)N1[C@@H]2Cn3c(ccc(C4=CCCCC4)c3=O)[C@H]1[C@@H](C(=O)N[C@H](C)c1ccccc1)[C@@H]2CO	none (no result: Pf Dd2 inh)
COc1cccc(C#Cc2ccc([C@@H]3[C@@H](C#N)N(C(=O)C4CCC4)[C@@H]3CO)cc2)c1	T cruzi growth-1 102.0 | T cruzi growth-2 108.6 | T cruzi growth-3 inactive | NIH3T3 tox inactive | 3T3 cytotox 2 inactive
O=C(CC1CC1)N1CC2(C1)[C@@H](c1ccccc1)[C@@H](CO)N2Cc1cccc(F)c1	none (no result: T cruzi growth-1)
OC[C@@H]1[C@H](c2ccc(-c3ccc(F)cc3)cc2)[C@H]2CN(CCC(F)(F)F)CCCCN12	none
Cc1ccc(-c2ccc3c(c2)O[C@H](CN(C)C(=O)Nc2ccccc2)[C@H](C)CN([C@@H](C)CO)S3(=O)=O)cc1	none (no result: T cruzi growth-1)
CCc1cnc(N2[C@H](C#N)[C@@H](c3ccc(-c4cccc(F)c4)cc3)[C@H]2CO)s1	T cruzi growth-1 109 | T cruzi growth-2 110 | T cruzi growth-3 inactive | NIH3T3 tox inactive | 3T3 cytotox 2 inactive
COc1ccc2c3c(n(C)c2c1)[C@@H](CO)N(C)CC31CCN(C(=O)c2cccnc2)CC1	none (no result: T cruzi growth-1)
CCCC#Cc1ccc2c(c1)O[C@H](CN(C)Cc1ccc3c(c1)OCO3)[C@@H](C)CN([C@@H](C)CO)S2(=O)=O	none (no result: Pf Dd2 inh)
COc1ccc(NC(=O)Nc2ccc3c(c2)CC(=O)N([C@H](C)CO)C[C@H](C)[C@@H](CN(C)S(=O)(=O)c2cccs2)O3)cc1	none
C[C@H]1CCCCO[C@H](CN(C)C(=O)Nc2ccc3c(c2)OCO3)[C@@H](C)CN([C@@H](C)CO)C(=O)c2cc(NS(=O)(=O)c3ccc(Cl)cc3)ccc2O1	none
CCCN1[C@H](C(=O)N[C@@H](C)c2ccccc2)[C@@H](CO)[C@@H]2Cn3c(ccc(-c4ccc(F)cc4)c3=O)[C@@H]21	none

Screens from PubChem.
